Reference: PubChem BioAssay (Tox21)
A number with no mark means an inactive call. Records with an inconclusive call do not appear. Entries that show only a call come without a potency. Calls of active or inactive are those of the source. Unless noted, calls come from the whole dose curve; as a rule, active = well fitted curve in the direction sought with a large enough effect in the repeat runs; inconclusive = weak or mixed curves; inactive = no such curve, though single readings can be large; an effect the other way counts as inactive or inconclusive.

Key:
[1] = qHTS assay to identify small molecule agonists of the hypoxia (HIF-1) signaling pathway - cell viability counter screen (AID 1224844; calls by dose curve; note: nearly all actives have a fitted effect of over 50% in size)
In short: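 Cytotoxicity was measured in parallel with the HRE-driven beta-lactamase readout: after 17 hrs of compound exposure at 37C, HRE-bla ME-180 cells received CellTiter-Glo and luminescence was recorded 30 min later.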

[2] = qHTS assay to identify small molecule agonists of H2AX (AID 1224845; active = well fitted activation curve with a large enough effect in the signal ratio in the repeat runs, not every such curve was filed as active; the % refers to the signal ratio)
In short: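 Phospho-H2AX Ser139 measured by HTRF (ex 320 nm; em 665 and 620 nm) after 24 hr antibody incubation. Compounds, 15 concentrations, 0.76% DMSO, were applied to CHO-K1 cells for 3hr at 37C before lysis.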

[3] = qHTS assay to identify small molecule agonists of the hypoxia (HIF-1) signaling pathway (AID 1224846; active = well fitted activation curve with a large enough effect in the signal ratio in the repeat runs, not every such curve was filed as active; the % refers to the signal ratio)
In short: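 Compounds from the Tox21 10K library, dissolved in DMSO, are tested for induction of a hypoxia response element–controlled beta-lactamase reporter in ME-180 cells. Exposure lasts 17 hrs at 37C after a 5 hr settling period, followed by CCF4-AM FRET substrate.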

[4] = qHTS RealTime-Glo MT Cell Viability Assay in HepG2 cells - 24 hour (AID 1224867); note: nearly all actives have a fitted effect of over 50% in size
In short: (§1)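 Real-time, nonlytic viability: 600 HepG2 cells/well mixed with NanoLuc enzyme plus prosubstrate; 5 h settle, compound (DMSO) added by pintool; luminescence monitored over 40 h at 37 C.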

[5] = qHTS RealTime-Glo MT Cell Viability Assay in HEK293 cells - 32 hour (AID 1224868); note: top concentration of the series differs between compounds; nearly all actives have a fitted effect of over 50% in size
In short: (§2)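 Cells + reagent dispensed (600 cells/well, HEK293) → 5 h at 37 C/5% CO2 → 23 nL compound in DMSO pinned → 40 h at 37 C → luminescence read at 0, 8, 16, 24, 32, 40 h.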

[6] = A CellTox Green Cytotoxicity Assay to monitor cytotoxicity in HEK293 cells - 0 hour (AID 1224869); note: nearly all actives have a fitted effect of over 50% in size
In short: (§3)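 Cells (HEK293, 600/well) and dye reagent are dispensed together. After 5 h at 37 C, 23 nL compound is pinned in. Plates stay at 37 C for 40 h with fluorescence read at 0h, 8h, 16h, 24h, 32h and 40h.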

[7] = qHTS RealTime-Glo MT Cell Viability Assay in HepG2 cells - 40 hour (AID 1224870); note: nearly all actives have a fitted effect of over 50% in size
In short: (§4)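 Real-time viability: cells seeded at 600 per well together with NanoLuc and cell-permeant prosubstrate, compounds added after 5 h incubation. Luminescence tracked at 0, 8, 16, 24, 32 and 40 h of exposure.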

[8] = A CellTox Green Cytotoxicity Assay to monitor cytotoxicity in HEK293 cells - 40 hour (AID 1224871); note: nearly all actives have a fitted effect of over 45% in size; note: potency is the fitted concentration of half-maximal effect
In short: as §3

[9] = qHTS RealTime-Glo MT Cell Viability Assay in HEK293 cells - 16 hour (AID 1224872)
In short: as §2

[10] = qHTS RealTime-Glo MT Cell Viability Assay in HepG2 cells - 8 hour (AID 1224873); note: nearly all actives have a fitted effect of over 55% in size
In short: as §4

[11] = qHTS RealTime-Glo MT Cell Viability Assay in HEK293 cells - 40 hour (AID 1224874); details: RealTime-Glo luminescence; max response: active compounds read low; note: nearly all actives have a fitted effect of over 50% in size
In short: (§5)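 Real-time viability in HEK293: signal arises when living cells convert a prosubstrate for NanoLuc in the medium, so luminescence tracks viable cell number. Compound (23 nL, DMSO) added 5 h post-seeding; kinetic reads at 0–40 h, 37 C.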

[12] = A CellTox Green Cytotoxicity Assay to monitor cytotoxicity in HepG2 cells - 16 hour (AID 1224876); note: nearly all actives have a fitted effect of over 45% in size
In short: (§6)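 Cells and non-lytic dye reagent are dispensed together (600 HepG2 cells/well) and incubated 5 h before DMSO compound transfer. Kinetic fluorescence is then recorded in the same wells during 40 h at 37 C.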

[13] = qHTS RealTime-Glo MT Cell Viability Assay in HepG2 cells - 32 hour (AID 1224877); note: nearly all actives have a fitted effect of over 55% in size
In short: as §1

[14] = A CellTox Green Cytotoxicity Assay to monitor cytotoxicity in HepG2 cells - 24 hour (AID 1224878); note: nearly all actives have a fitted effect of over 45% in size
In short: as §6

[15] = A CellTox Green Cytotoxicity Assay to monitor cytotoxicity in HepG2 cells - 40 hour (AID 1224879); note: nearly all actives have a fitted effect of over 40% in size
In short: as §6

[16] = qHTS RealTime-Glo MT Cell Viability Assay in HEK293 cells - 0 hour (AID 1224880); note: top concentration of the series differs between compounds; nearly all actives have a fitted effect of over 45% in size
In short: as §5

[17] = qHTS assay to identify small molecule antagonists of the estrogen related receptor (ERR) signaling pathway from Tox21 library (AID 1224848); note: nearly all actives have a fitted effect of over 50% in size
In short: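 ERR cell line, 2,000 cells/well. 6 h settle, then compound (DMSO) added; 18 h at 37 C; ONE-Glo luminescence after 30 min RT.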

[18] = qHTS assay to identify small molecule agonists of the estrogen related receptor (ERR) signaling pathway from Tox21 library (AID 1224849; calls by dose curve; note: nearly all actives have a fitted effect of over 15% in size); details: ERR reporter cell line, ONE-Glo luciferase, 18 h; at 92.4 µM (top of the series) unless noted
In short: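 Cells carrying the ERR reporter were plated and allowed to settle for 6 h, exposed to library compounds for 18 h at 37 C, then lysed with ONE-Glo and luminescence measured.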

[19] = A CellTox Green Cytotoxicity Assay to monitor cytotoxicity in HEK293 cells - 24 hour (AID 1224875); note: nearly all actives have a fitted effect of over 45% in size
In short: as §3

Row | SMILES | outcome [1] | outcome [2] | outcome [3] | outcome [4] | Potency [5] | outcome [6] | outcome [7] | Potency [8] | Potency [9] | outcome [10] | max response [11] | outcome [12] | outcome [13] | outcome [14] | Potency [15] | Potency [16] | Potency [17] | activity change, positive = activation [18] | outcome [19]
1 | Cc1cccc2nccnc12 | inactive | inactive | inactive | inactive | inactive | inactive | inactive | 24.5 µM (active) | inactive | inactive | 6.74% | inactive | inactive | inactive | inactive | inactive | – | – | –
2 | COc1ccc(OC)c(Cl)c1 | inactive | inactive | inactive | inactive | inactive | inactive | inactive | inactive | inactive | inactive | 5.92% | inactive | inactive | inactive | inactive | inactive | inactive | -2.23% | inactive
3 | COc1ccc2nc(SCc3ncc(C)c(OC)c3C)[nH]c2c1 | inactive | inactive | inactive | inactive | – | inactive | inactive | inactive | – | inactive | – | inactive | inactive | inactive | inactive | inactive | inactive | -13.6% [at 42.5 µM] | –
4 | C=C(C)C(=O)OCC(C)(C)COC(=O)C(=C)C | inactive | inactive | inactive | inactive | inactive | inactive | inactive | inactive | inactive | inactive | 2.01% | inactive | inactive | inactive | inactive | inactive | inactive | 0.866% | inactive
5 | CCOc1cc(NC(C)=O)ccc1C(=O)OC | inactive | inactive | inactive | inactive | inactive | inactive | inactive | inactive | inactive | inactive | -4.96% | inactive | inactive | inactive | inactive | – | inactive | -6.13% [at 42.5 µM] | inactive
